# Measurements reported in PubChem BioAssay.
# Calls of active or inactive are those of the source. No stated cut-off is given here; in the data, active means inhibition above about 80%; inactive means the rest.
# Experiment: HTB85 osteosarcoma cell growth inhibition, synergistic combos for chromothripsis tumors, BGB or cisplatin IC20 combos (AID 1671453);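 further: cells exposed for 96 hours before readout; 0% = vehicle DMSO and 100% = high DMSO killing control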
# Conditions: HTB85 osteosarcoma cells, drug combinations, at 0.5 µM, stronger effect = higher value
row,SMILES,inhibition
1,O=c1[nH]cnc2c1ncn2C1CCC(CO)O1 (configuration not stated),0.13% (inactive)
2,Cc1cn(C2C=CC(CO)O2)c(=O)[nH]c1=O (configuration not stated),-32.3% (inactive)
3,Nc1ccn(C2CCC(CO)O2)c(=O)n1 (configuration not stated),-28.2% (inactive)

# Same assay, conditions: HTB85 osteosarcoma cells, drug combinations, measured here: with BGB IC20, at 0.5 µM, stronger effect = higher value
row,SMILES,inhibition
1,O=c1[nH]cnc2c1ncn2C1CCC(CO)O1 (configuration not stated),-29.8%
2,Cc1cn(C2C=CC(CO)O2)c(=O)[nH]c1=O (configuration not stated),-52.5%
3,Nc1ccn(C2CCC(CO)O2)c(=O)n1 (configuration not stated),-29.8%

# Same assay, conditions: HTB85 osteosarcoma cells, drug combinations, measured here: with BGB IC20, at 5 µM, stronger effect = higher value
row,SMILES,inhibition
1,O=c1[nH]cnc2c1ncn2C1CCC(CO)O1 (configuration not stated),-39.1%
2,Cc1cn(C2C=CC(CO)O2)c(=O)[nH]c1=O (configuration not stated),-73.7%
3,Nc1ccn(C2CCC(CO)O2)c(=O)n1 (configuration not stated),-10%

# Same assay, conditions: HTB85 osteosarcoma cells, drug combinations, measured here: with cisplatin IC20, at 0.5 µM, stronger effect = higher value
row,SMILES,inhibition
1,O=c1[nH]cnc2c1ncn2C1CCC(CO)O1 (configuration not stated),5.05%
2,Cc1cn(C2C=CC(CO)O2)c(=O)[nH]c1=O (configuration not stated),-25.1%
3,Nc1ccn(C2CCC(CO)O2)c(=O)n1 (configuration not stated),-43.4%
